The assay can be described thus: CDH13 Derepression/Induction Secondary Assay for qHTS Assay for Epigenetic Modulators. The conditions noted are these: H358 cells, CDH13 mRNA qPCR, 72 h; hits give high values. From the text:
NIH Molecular Libraries Screening Centers Network [MLSCN] NIH Chemical Genomics Center [NCGC] MLSCN Grant: 1 X01 MH079860-01 Assay Provider: Elisabeth D. Martinez, University of Texas SW Medical Center NCGC Assay Overview: This secondary assay characterizes selected actives identified in the qHTS of the Locus Derepression (LDR) assay (PubChem AID 597). The LDR assay detects the derepression of a GFP reporter that is stably integrated in a region of the genome of murine c127i mammary cells that is presumably silenced. Compounds that cause derepression of the locus to express GFP are identified by enumerating GFP positive cells using a laser-scanning microplate cytometer. Selected LDR actives were assayed for the induction of CDH13 gene expression, a gene silenced by methylation of its promoter. […]
NCGC Assay Protocol Summary Exponentially growing H358 non-small cell lung cancer cells were treated daily with fresh media containing the indicated concentrations of compounds for 72 hr. Cellular RNA was extracted, quantified, DNAse treated and reverse transcribed. The resulting cDNA was amplified in TaqMan real time quantitative PCR assays (Applied Biosystems) containing validated primers specific for CDH13 (Hs00169908.m1). […] Gene expression was measured by fold-induction over control DMSO-treated samples (36-37 average cycle time). […]

Results filed as inconclusive are left out. The source made the active and inactive calls.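 Rule for the calls: active = raised CDH13 expression over DMSO controls, judged by fold change in triplicate runs, no set cutoff; inconclusive = doubtful CDH13 rise, criteria not stated; inactive = no rise, falls in expression ignored.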

As to `CN1CSC(=S)N(C)C1`, the fold change is 1 (inactive).

(Values after PubChem BioAssay AID1042 (National Center for Advancing Translational Sciences (NCATS), 2008).)
